TRPML1 agonist: human mucolipin-1 channel agonism; Q9GZU1; TRPML1-expressing cells, Ca2+ dye fluorescence, FDSS; activation, % (test concentration not listed); actives 0.12% (n = 410,000); AID 624414; in the data active means activation above about 50%; inconclusive means mostly about 30% to 49%; further: 0% is about no effect
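Kinetic FDSS Ca2+ read in Tet-induced TRPML1-DL cells (ABD Ca8 dye plus quencher, 45-90 min RT loading): baseline, then compound, then 110 s agonist window; EC80 agonist 54-4 at 4uM final added afterwards for a 110 s antagonist window.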
TRPV1 PAM: human TRPV1 potentiation; potentiation, % at 8.33 µM; Q8NER1; actives 0.02% (n = 320,000); TRPV1-expressing cells, Fluo-8 calcium influx, capsaicin EC20 potentiation; in the data active means potentiation above about 80%; inconclusive means between about 30% and that limit; further: 0% is about no effect
Target sequence (Q8NER1 whole entry, looked up): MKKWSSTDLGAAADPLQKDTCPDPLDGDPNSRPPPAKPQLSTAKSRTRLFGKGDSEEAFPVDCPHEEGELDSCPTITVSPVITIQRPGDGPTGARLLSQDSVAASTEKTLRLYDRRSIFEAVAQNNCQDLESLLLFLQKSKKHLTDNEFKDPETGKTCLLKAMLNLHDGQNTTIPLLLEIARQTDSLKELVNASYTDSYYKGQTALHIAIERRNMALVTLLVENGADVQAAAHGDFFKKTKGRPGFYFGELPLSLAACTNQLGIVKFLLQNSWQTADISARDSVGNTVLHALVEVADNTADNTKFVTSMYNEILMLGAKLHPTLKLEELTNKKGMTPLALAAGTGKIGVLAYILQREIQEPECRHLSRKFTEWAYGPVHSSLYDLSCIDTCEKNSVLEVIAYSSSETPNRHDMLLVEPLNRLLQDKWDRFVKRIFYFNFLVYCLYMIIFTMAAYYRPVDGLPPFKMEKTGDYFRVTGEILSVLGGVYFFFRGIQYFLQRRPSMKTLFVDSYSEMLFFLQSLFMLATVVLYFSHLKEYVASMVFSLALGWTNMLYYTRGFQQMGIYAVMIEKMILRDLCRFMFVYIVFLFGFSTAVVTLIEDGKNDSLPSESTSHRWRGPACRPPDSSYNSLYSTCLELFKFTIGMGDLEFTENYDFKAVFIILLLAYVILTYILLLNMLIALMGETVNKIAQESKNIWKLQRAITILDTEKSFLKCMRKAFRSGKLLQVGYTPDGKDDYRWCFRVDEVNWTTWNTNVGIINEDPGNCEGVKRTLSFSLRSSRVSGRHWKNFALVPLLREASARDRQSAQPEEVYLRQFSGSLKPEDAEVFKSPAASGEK
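Fluo-8 calcium influx in TRPV1-expressing cells, kinetic read (ex 480/em 520 nm). Compound added and read 3 min for agonist activity, followed by capsaicin at EC20 final and 2 min further read for enhancement.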
TRPML1 blocker: blocks the human TRPML1 channel; activity change, negative = inhibition, % (no concentration beside the values); actives 0.02% (n = 390,000); AID 624415; TRPML1-inducible cells, Ca2+ dye fluorescence, FDSS; hits give low values; inhibition of EC80 agonist-evoked calcium signal; Q9GZU1; in the data active means activity change below about -50%; inconclusive means between about -30% and that limit;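 further: stimulus is agonist 54-4 at its EC80 concentration; on the % scale 0 is the no-effect control and ±100 the full control effect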
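Tet-induced TRPML1-DL cells loaded with Ca8 no-wash calcium dye were read kinetically on FDSS. Compound addition was followed by EC80 agonist 54-4 (4 uM final); inhibition was read over 110 s.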
TRHR ag: agonists of human TRH receptor; actives 0.18% (n = 360,000); P34981; AID 493084; activation, % at 2 µM; TRHR cells, calcium flux fluo-8, FDSS agonist mode; in the data active means activation above about 30%; further: 0% is about no effect
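TRHR-expressing cells, plated overnight in medium with 10% serum, were loaded with fluo-8 calcium dye at room temperature. After a 10 s baseline, library compound was pin-added and calcium release was recorded kinetically (ex 480/em 530) as agonist response.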
TRHR PAM: allosteric enhancers of human TRH receptor | TRHR cells, fluo-8 calcium fluorescence, EC20 TRH enhancement | enhancement, % at 2 µM | actives 0.66% (n = 360,000); in the data active means enhancement above about 30%; further: 0% is about no effect
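Enhancer read-out: after compound pinning and an initial kinetic agonist-mode read, an EC20 of TRH (10 nM final) was injected and fluo-8 calcium signal (Ex 480/Em 530) followed at 1 s/cycle for 100 cycles in TRHR-expressing cells.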
TRPV1 ag: agonists of human vanilloid receptor 1 (TRPV1). Q8NER1. TRPV1-expressing cells, Fluo-8 calcium influx, agonist mode. activation, % at 8.33 µM. actives 0.19% (n = 320,000). AID 540275; in the data active means activation above about 80%; inconclusive means between about 30% and that limit; further: 0% is about no effect
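Fluo-8 calcium influx in TRPV1-expressing cells, kinetic read (ex 480/em 520 nm). Compound added and read 3 min for agonist activity, followed by capsaicin at EC20 final and 2 min further read for enhancement.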
* marks the source's active call; other numbers are inactive results. An excerpt weighted towards active compounds, which were near 0.96% of everything screened.

What do the screens show for `CN(C)c1ccc(/C=C/C(=O)c2c(O)c3ccccc3oc2=O)cc1`?
TRPML1 agonist: 0; TRPV1 PAM: -1; TRPML1 blocker: inconclusive; TRHR ag: 38*; TRHR PAM: 9; TRPV1 ag: 19

How did CC(=O)Nc1ccc(SC[C@H](Cc2ccccc2)N2CC[C@@H](N)CCC2=O)cc1 do in these assays?
TRPML1 agonist: 0

Results for O=C(C[N+]1(CCO)CCOCC1)c1ccc2ccccc2c1 ?
TRPML1 agonist: 1

Results for CC(C)(C)OC(=O)N1CCC(c2c(C(=O)N3CCN(Cc4ccccc4)CC3)cnn2-c2cccc(Cl)c2)CC1 ?
TRPML1 agonist: 92*; TRPML1 blocker: -26; TRHR ag: 2; TRHR PAM: -13

How did O=C(CSc1nc(-c2ccccc2)c(-c2ccccc2)o1)Nc1nnc(-c2ccccc2)s1 do in these assays?
TRPML1 agonist: 0; TRPV1 PAM: 27; TRPML1 blocker: 10; TRHR ag: 0; TRHR PAM: 50*; TRPV1 ag: 1

Results for O=C(c1cc2ccc3cccnc3c2[nH]1)N1CCN(c2ccc(Cl)cc2)CC1 ?
TRPML1 agonist: 1; TRPML1 blocker: -9; TRHR ag: 1; TRHR PAM: 6

What do the screens show for `CC1CC(C)CN(C(=O)c2cc(S(=O)(=O)N3CCCCC3)ccc2Cl)C1` (stereo not given)?
TRPML1 agonist: 2; TRPV1 PAM: -13; TRPML1 blocker: -13; TRHR ag: 1; TRHR PAM: -6; TRPV1 ag: 104*

Results for COc1cc2c(cc1OC)n(CC(=O)c1ccc(F)cc1)c(=O)n1nc(CCn3nc(C)cc3C)nc21 ?
TRPML1 agonist: 0; TRPML1 blocker: -12; TRHR ag: 0; TRHR PAM: 36*

What do the screens show for `CC(C)CCN1C(Nc2ccccc2)=NC[C@@H]1CC(C)C`?
TRPML1 agonist: -1; TRPV1 PAM: 18; TRPML1 blocker: 7; TRHR ag: 1; TRHR PAM: -6; TRPV1 ag: 1

How did O=C(NCc1cccnc1)c1ccc(-c2ccc(Cl)cc2)o1 do in these assays?
TRPML1 agonist: 1; TRPV1 PAM: -17; TRPML1 blocker: -10; TRHR ag: -1; TRHR PAM: -4; TRPV1 ag: 86*

What do the screens show for `COc1ccccc1/C=C/c1nc2ccccc2o1`?
TRPML1 agonist: 0

How did CC(C)CCOc1ccc(CC(=O)NO)cc1 do in these assays?
TRPML1 agonist: -1

What do the screens show for `CCCCN(C)CCNC(=O)Cn1ncc2c3ccccc3n(CCC)c2c1=O`?
TRPML1 agonist: 1; TRPML1 blocker: 9; TRHR ag: 0; TRHR PAM: 31*

How did COc1ccc(Cn2c(CO)cnc2SCC(=O)Nc2cccc(NC(C)=O)c2)cc1 do in these assays?
TRPML1 agonist: 1; TRPV1 PAM: 4; TRPML1 blocker: -14; TRHR ag: 0; TRHR PAM: 32*; TRPV1 ag: -2

Results for COc1ccc2occ(C(=O)c3ccccc3)c2c1 ?
TRPML1 agonist: -1; TRPV1 PAM: -4; TRPML1 blocker: 7; TRHR ag: -1; TRHR PAM: 2; TRPV1 ag: 17

How did CN(C)c1ccc(/C=C2\C(=N)N3C(=NC2=O)Sc2cc(S(C)(=O)=O)ccc23)cc1 do in these assays?
TRPV1 PAM: -9; TRHR ag: 34*; TRHR PAM: 2; TRPV1 ag: inconclusive

How did CC(=O)Oc1ccc(C(=O)COC(=O)CNC(=O)COc2ccccc2C)cc1 do in these assays?
TRPML1 agonist: 0

How did O=C(c1cc(Br)ccc1O)N(Cc1ccco1)Cc1cccs1 do in these assays?
TRPML1 agonist: -1

How did COc1cc2nc(NC3CCN(Cc4ccccc4)CC3)nc(N3CCCN(C)CC3)c2cc1OC do in these assays?
TRPML1 agonist: 0

How did COc1ccc(CN(C2CCCCC2C)S(=O)(=O)c2ccc(S(=O)(=O)N(C)C)cc2)cc1OC (stereo not given) do in these assays?
TRPML1 agonist: 134*; TRPV1 PAM: 7; TRPML1 blocker: -25; TRHR ag: 13; TRHR PAM: 6; TRPV1 ag: 8

Results for COc1ccc(-c2c(C)nn3c(-c4ccccc4)cc(C)nc23)cc1OC ?
TRPML1 agonist: -1; TRPML1 blocker: 20; TRHR ag: 1; TRHR PAM: 36*

What do the screens show for `CCN(CC)CCN1C(=O)C(=O)/C(=C(/O)c2c(C)[nH]c(C(=O)OC)c2C)C1c1ccco1` (stereo not given)?
TRPML1 agonist: -1; TRPV1 PAM: 1; TRPML1 blocker: 17; TRHR ag: 0; TRHR PAM: 30*; TRPV1 ag: 0

Results for Cc1ccc(SCCNC(=O)c2ccccc2F)cc1 ?
TRPV1 PAM: -29; TRHR ag: -1; TRHR PAM: -6; TRPV1 ag: 80*

What do the screens show for `Cc1ccc(OCC(=O)N(Cc2ccccc2)C(C)C)c([N+](=O)[O-])n1`?
TRPML1 agonist: -1; TRPV1 PAM: -9; TRPML1 blocker: 0; TRHR ag: -1; TRHR PAM: 0; TRPV1 ag: 3

Results for COC(=O)c1ccc(Cn2nnc3c(=O)[nH]c(C4CCN(S(=O)(=O)c5ccc(F)cc5)CC4)nc32)cc1 ?
TRPML1 agonist: 1; TRPV1 PAM: 10; TRPML1 blocker: 2; TRHR ag: 0; TRHR PAM: -4; TRPV1 ag: -1

What do the screens show for `COC1=C/C(=C/c2c(N)n3nc(CC(=O)N4CCCCC4)sc3nc2=O)C=CC1=O`?
TRPML1 agonist: 1; TRPV1 PAM: -7; TRPML1 blocker: 3; TRHR ag: 23; TRHR PAM: 2; TRPV1 ag: 5

What do the screens show for `Nn1c(Cc2ccccc2)nc2cc(Cl)ccc2c1=O`?
TRPML1 agonist: 1; TRPV1 PAM: 95*; TRPML1 blocker: -15; TRHR ag: 1; TRHR PAM: -14; TRPV1 ag: 1

Results for CCN(CC)c1ccc(NC(=O)c2cc3ccccc3o2)c(C)c1 ?
TRPML1 agonist: 1; TRPV1 PAM: -17; TRPML1 blocker: -5; TRHR ag: 0; TRHR PAM: -10; TRPV1 ag: 83*

Screens from PubChem BioAssay.
